PubChem BioAssay (NCI)
The panel holds about 79,000 compounds, 15% with a hit somewhere; the sample as a whole holds those more often. Unmarked numbers belong to inactive results. Rule as the data show it: active = growth inhibition above about 70%; inactive = the rest.

Assay: NCI Yeast Anticancer Drug Screen. Data for the rad50 strain (AID 155);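 also: 0% = growth of vehicle-only cultures of the same strain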
Conditions: S. cerevisiae rad50 strain growth inhibition; at 5.0 µM (retest, dose inferred, filed as 0.5); stronger effect = higher value
In short: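 Cells are treated with compound, grown, and their growth is then scored against vehicle-only cultures of the same repair-deficient yeast strain.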

Q: For `CC(CN(C)C)C(=O)/C=C/c1c(Cl)cccc1Cl` (stereo not drawn), which growth inhibition is on record?
A: 2%

Q: With `COc1ccc(C(=O)c2cc(Br)ccc2O)cc1` as the compound, how does the growth inhibition read?
A: -3%

Q: With `COc1cccc(OC)c1C(=O)/C=C/c1ccccc1` as the compound, how does the growth inhibition read?
A: -3%

Q: For `S=C(Nc1ccc(Cl)c(Cl)c1)SC1CCCCC1`, which growth inhibition is on record?
A: 17%

Q: For `Cc1sc(N=Nc2c(O)[nH]c3ccccc23)nc1-c1ccccc1`, which growth inhibition is on record?
A: 20%

Q: Which growth inhibition does the source give for `O=C(NC(c1ccccc1)N1CCOCC1)c1ccccc1` (stereo not drawn) here?
A: 2%

Q: For `Cc1nc2ccc3c(ccc4nc(C)c(N=Nc5ccc(C(=N)N)cc5)c(O)c43)c2c(O)c1N=Nc1ccc(C(=N)N)cc1`, which growth inhibition is on record?
A: 5%

Q: With `CN(C)CCNC(=O)C(c1ccccc1)c1ccccc1` as the compound, how does the growth inhibition read?
A: 31%

Q: With `CCOc1ccc(C(=O)CCN2CCOCC2)cc1` as the compound, how does the growth inhibition read?
A: 8%

Q: With `O=S(Nc1ccccc1Br)c1ccccc1` (stereo not drawn) as the compound, how does the growth inhibition read?
A: -4%

Q: Which growth inhibition does the source give for `CSC(=S)N/N=C(\C)c1ccc[nH]1` here?
A: -2%

Q: For `Cc1ccc(Cl)cc1NN`, which growth inhibition is on record?
A: -1%

Q: With `C[C@]12CC[C@H](O)C[C@@H]1CC[C@@H]1[C@@H]2CC[C@]2(C)[C@@H](c3cc(C(F)(F)F)n[nH]3)CC[C@@H]12` as the compound, how does the growth inhibition read?
A: 12%

Q: For `CCCOC(=O)C(S)C(S)C(=O)OCCC` (stereo not drawn), which growth inhibition is on record?
A: 23%

Q: Which growth inhibition does the source give for `CCC(C)(C)c1cc(Br)c(NS(=O)(=O)c2ccc(NC(C)=O)cc2)c(Br)c1` here?
A: 5%

Q: With `Cn1c2c(c3nc(N)nc(N)c3c1=O)CCc1ccccc1-2` as the compound, how does the growth inhibition read?
A: 6%

Q: Which growth inhibition does the source give for `Cc1ccc(C(O)CCN2CCOCC2)c(C)c1` (stereo not drawn) here?
A: 26%

Q: Which growth inhibition does the source give for `COC(=O)CCCC(=O)NC1=C(Nc2ccccc2)C(=O)c2ccccc2C1=O` here?
A: 27%
